The structures appear in SMILES notation. Activity calls are given as the source filed them.

One assay concerns the target Albumin (Bos taurus) (UniProt P02769). The assay is described as follows: bovine serum albumin binders on microarray, profiling panel, artefact control for SMM control protein annotation, biochemical, small-molecule microarray, Alexa647 label, 635/667 nm fluorescence (AID 1118).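 Also: score merges 667 nm emission intensity and signal-to-noise per printed compound spot.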 Conditions: BSA-A647 binding, fluorescence 635 nm, higher = more signal.
A short description of assay [1]: small-molecule microarray binders of probe aXIP, primary screen, biochemical, NeuroSMM set, 635/667 nm fluorescence (AID 1119).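 Also: probe is the protein aXip251-270 applied at 1 µg/mL to compound-printed slides; binding of probe to printed compounds measured as 667 nm fluorescence plus signal to noise.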 Conditions: higher = more signal, called active from +8 up or from −8 down.
Assay [2] can be described thus: small-molecule binders of probe aNOTCH3, primary screen, biochemical, small-molecule microarray, 635/667 nm fluorescence (AID 1120).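 Also: probe is a biotin-tagged antibody raised against NOTCH3 rather than NOTCH3 protein; score merges spot fluorescence near 667 nm with spot signal to noise.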 The settings on record: higher = more signal.
A short description of assay [3]: small-molecule binders of probe aNOTCH2, primary screen, biochemical, small-molecule microarray, 635/667 nm fluorescence (AID 1121).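 Also: score merges feature fluorescence read at 667 nm with its signal to noise.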 The settings on record: higher = more signal.
The target in assay [4] is Carbonic anhydrase 2 (Homo sapiens) (UniProt P00918). The assay is described as follows: CAII small-molecule binders, profiling panel, biochemical, small-molecule microarray, Alexa647-labelled CAII (AID 1122). The settings on record: CAII-A647 binding fluorescence, higher = more signal.
Assay [5] is described as follows: COS7 lysate on small-molecule microarray, probe aHis, 635 nm (AID 1123).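 Also: z-score combines 667nm fluorescence intensity with signal-to-noise per printed compound spot.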 Conditions: COS7 cell lysate, fluorescence, higher = more signal.
The nature of assay [6]: compound binding in COS7 lysate, probe aLAP1, primary screen, cell lysate, small-molecule microarray (AID 1124).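 Also: lysate comes from COS7 cells expressing LAP1 and is applied at 0.3 µg/mL; score merges spot fluorescence near 667 nm with signal-to-noise over triplicate slides.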 The settings on record: probe aLAP1, fluorescence, higher = more signal.
For the next assay, the system named is Sam68 (KHDRBS1). The assay is described as follows: Sam68 small-molecule binders, primary screen, biochemical, small-molecule microarray, 635 nm fluorescence (AID 1125).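 Also: score merges 667 nm channel intensity with signal to noise over triplicate slides.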 Conditions: small-molecule microarray binding, higher = more signal.
Assay [7] concerns Chordin-like protein 2 (CHRDL2). The assay is described as follows: CHRDL2 small-molecule binders, primary screen, biochemical, small-molecule microarray, 635 nm fluorescence (AID 1126).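 Also: printed compound slides probed with Chrdl2 protein at 4 µg/mL for 1 h at 4 C; score merges 667 nm emission intensity with signal to noise over three replicate slides.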 Conditions: small-molecule microarray binding, fluorescence 635 nm; higher = more signal.
The target of assay [8] is Concanavalin-A (Canavalia ensiformis) (UniProt P02866). The assay is described as follows: ConA small-molecule binders, primary screen, artefact control for SMM control protein annotation, biochemical, small-molecule microarray, Alexa647 label, 635 nm (AID 1127).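 Also: z combines 667 nm emission intensity with signal-to-noise across three replicate slides.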 The settings on record: ConA-A647 binding fluorescence, higher = more signal.
Assay [9] in a line: anti-His antibody binders, primary screen, artefact control for SMM control protein annotation, biochemical, small-molecule microarray, 635 nm fluorescence (AID 1128).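 Also: score merges feature fluorescence with signal-to-noise for each printed compound spot.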 The settings on record: anti-His Alexa647 antibody binding, higher = more signal.
The test system of assay [10] is Human papillomavirus type 1a E7 protein (residues 1-88). As to the kind of experiment: HPV1a E7 small-molecule binders, primary screen, biochemical, small-molecule microarray, residues 1-88, 635 nm (AID 1129). Conditions: small-molecule microarray binding, fluorescence 635 nm; higher = more signal.
The target in assay [11] is Focal adhesion kinase 1 (Homo sapiens) (UniProt Q05397). The assay is described as follows: small-molecule microarray binders of FAK, primary screen, biochemical, 635/667 nm fluorescence, BSA, DTT (AID 1130).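 Also: composite of spot emission at 667 nm and signal to noise over triplicate slides.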 Conditions: PTK2 binding, 635 nm fluorescence, higher = more signal.
In assay [12] the test system is Fibrinogen (Alexa647-labelled). As to the kind of experiment: fibrinogen binders on compound microarrays, profiling panel, artefact control for SMM control-protein annotation, biochemical, small-molecule microarray, 635/667 nm fluorescence (AID 1131).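 Also: z-score merges 667 nm fluorescence with per-spot signal-to-noise over triplicate slides.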 Conditions: fibrinogen-A647 binding fluorescence, higher = more signal.
Assay [13] deals with Follistatin (Homo sapiens) (UniProt P19883). The assay is described as follows: follistatin binders on small-molecule microarrays, primary screen, biochemical, small-molecule microarray, 635/667 nm fluorescence (AID 1132). The settings on record: FST binding, 635 nm fluorescence, higher = more signal.
The target in assay [14] is Fibroblast growth factor 2 (Homo sapiens) (UniProt P09038). As to the kind of experiment: FGF2 binders on small-molecule microarrays, primary screen, biochemical, small-molecule microarray, 635/667 nm fluorescence (AID 1133). Conditions: small-molecule microarray binding, FGF2, fluorescence 635/667; higher = more signal.
Assay [15] in a line: mitochondrial membrane potential change in A549 cells, profiling panel, cell-based, JC-1 fluorescence, basal, 24 h, 100 nL (AID 1138).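 Also: A549 lung adenocarcinoma cells under basal conditions with no added stimulus; test concentration not given here.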 The settings on record: higher = more signal.
The subject of another assay is Lefty1. As to the kind of experiment: Lefty1 binders on small-molecule microarrays, primary screen, biochemical, small-molecule microarray, 635/667 nm fluorescence (AID 1139). Conditions: small-molecule microarray binding, fluorescence 635/667; higher = more signal.
Assay [16] has as its system wheat germ agglutinin (Triticum aestivum), Alexa647-labelled. As to the kind of experiment: wheat germ agglutinin binders on compound microarrays, profiling panel, artefact control for SMM control-protein annotation, biochemical, small-molecule microarray, 635/667 nm fluorescence (AID 1140).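 Also: score merges 667 nm feature emission with signal to noise over triplicate slides.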 Conditions: WGA-A647 binding, 635 nm fluorescence, higher = more signal.
In assay [17] the target is Luciferin 4-monooxygenase (Photinus pyralis) (UniProt P08659). The assay is described as follows: firefly luciferase enzyme inhibitors, primary screen, biochemical, luminescence, purified enzyme, 2006 set (AID 1141).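 Also: cell-free assay with purified firefly luciferase at 100 ng per well in PBS; test concentration not given here.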 Conditions: SteadyGlo luminescence, 30 min, higher = more signal, called active from +8 up or from −8 down.
Chain of Luciferin 4-monooxygenase (Photinus pyralis) (P08659 whole entry, looked up): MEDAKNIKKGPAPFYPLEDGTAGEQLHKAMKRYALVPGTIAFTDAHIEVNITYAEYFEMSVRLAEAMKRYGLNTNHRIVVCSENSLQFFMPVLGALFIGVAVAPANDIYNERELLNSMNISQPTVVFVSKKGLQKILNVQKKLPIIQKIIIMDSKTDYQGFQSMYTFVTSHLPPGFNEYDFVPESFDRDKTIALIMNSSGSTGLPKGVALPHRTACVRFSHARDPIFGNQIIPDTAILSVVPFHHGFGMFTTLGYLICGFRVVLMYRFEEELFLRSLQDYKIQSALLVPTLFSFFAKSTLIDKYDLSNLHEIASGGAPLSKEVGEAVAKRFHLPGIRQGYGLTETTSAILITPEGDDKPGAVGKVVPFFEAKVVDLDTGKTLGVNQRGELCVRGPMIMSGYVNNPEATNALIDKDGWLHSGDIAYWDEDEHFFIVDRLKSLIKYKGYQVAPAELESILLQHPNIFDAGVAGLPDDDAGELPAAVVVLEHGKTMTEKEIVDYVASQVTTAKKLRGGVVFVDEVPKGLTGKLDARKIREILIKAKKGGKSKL

Chain of Albumin (Bos taurus) (P02769 whole entry, looked up): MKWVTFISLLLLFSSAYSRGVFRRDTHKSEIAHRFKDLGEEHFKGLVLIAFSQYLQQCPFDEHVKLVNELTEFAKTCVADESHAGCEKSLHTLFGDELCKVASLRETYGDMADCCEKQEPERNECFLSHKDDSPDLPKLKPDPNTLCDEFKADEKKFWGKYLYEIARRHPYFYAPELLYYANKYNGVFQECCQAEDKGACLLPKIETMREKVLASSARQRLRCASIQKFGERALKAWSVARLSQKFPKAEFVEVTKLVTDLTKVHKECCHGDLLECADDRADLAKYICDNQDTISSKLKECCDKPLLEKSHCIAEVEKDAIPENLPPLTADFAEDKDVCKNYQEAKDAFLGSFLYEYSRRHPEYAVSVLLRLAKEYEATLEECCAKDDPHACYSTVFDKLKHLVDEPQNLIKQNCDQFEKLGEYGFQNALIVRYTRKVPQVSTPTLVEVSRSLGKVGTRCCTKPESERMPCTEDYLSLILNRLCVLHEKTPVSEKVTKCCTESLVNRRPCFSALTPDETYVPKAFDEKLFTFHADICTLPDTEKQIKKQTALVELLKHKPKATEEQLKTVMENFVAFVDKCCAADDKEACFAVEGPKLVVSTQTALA
Chain of Follistatin (Homo sapiens) (P19883 whole entry, looked up): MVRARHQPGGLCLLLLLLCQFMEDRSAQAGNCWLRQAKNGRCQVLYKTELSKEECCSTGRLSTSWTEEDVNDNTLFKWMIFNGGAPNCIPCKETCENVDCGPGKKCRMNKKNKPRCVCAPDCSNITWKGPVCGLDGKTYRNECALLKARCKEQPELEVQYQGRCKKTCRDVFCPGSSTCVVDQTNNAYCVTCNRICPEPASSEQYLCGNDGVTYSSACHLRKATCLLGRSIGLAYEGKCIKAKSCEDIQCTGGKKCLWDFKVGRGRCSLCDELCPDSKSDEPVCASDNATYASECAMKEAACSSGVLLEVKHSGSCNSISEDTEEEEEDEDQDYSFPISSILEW
Chain of Concanavalin-A (Canavalia ensiformis) (P02866 whole entry, looked up): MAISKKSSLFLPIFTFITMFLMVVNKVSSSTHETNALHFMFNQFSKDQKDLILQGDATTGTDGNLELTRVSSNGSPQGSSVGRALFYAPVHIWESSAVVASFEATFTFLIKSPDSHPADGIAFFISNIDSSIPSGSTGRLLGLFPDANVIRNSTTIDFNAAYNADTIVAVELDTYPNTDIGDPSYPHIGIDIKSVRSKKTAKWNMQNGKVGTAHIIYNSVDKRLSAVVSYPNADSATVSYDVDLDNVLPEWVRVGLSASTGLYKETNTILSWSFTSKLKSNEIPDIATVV
Chain of Focal adhesion kinase 1 (Homo sapiens) (Q05397 whole entry, looked up): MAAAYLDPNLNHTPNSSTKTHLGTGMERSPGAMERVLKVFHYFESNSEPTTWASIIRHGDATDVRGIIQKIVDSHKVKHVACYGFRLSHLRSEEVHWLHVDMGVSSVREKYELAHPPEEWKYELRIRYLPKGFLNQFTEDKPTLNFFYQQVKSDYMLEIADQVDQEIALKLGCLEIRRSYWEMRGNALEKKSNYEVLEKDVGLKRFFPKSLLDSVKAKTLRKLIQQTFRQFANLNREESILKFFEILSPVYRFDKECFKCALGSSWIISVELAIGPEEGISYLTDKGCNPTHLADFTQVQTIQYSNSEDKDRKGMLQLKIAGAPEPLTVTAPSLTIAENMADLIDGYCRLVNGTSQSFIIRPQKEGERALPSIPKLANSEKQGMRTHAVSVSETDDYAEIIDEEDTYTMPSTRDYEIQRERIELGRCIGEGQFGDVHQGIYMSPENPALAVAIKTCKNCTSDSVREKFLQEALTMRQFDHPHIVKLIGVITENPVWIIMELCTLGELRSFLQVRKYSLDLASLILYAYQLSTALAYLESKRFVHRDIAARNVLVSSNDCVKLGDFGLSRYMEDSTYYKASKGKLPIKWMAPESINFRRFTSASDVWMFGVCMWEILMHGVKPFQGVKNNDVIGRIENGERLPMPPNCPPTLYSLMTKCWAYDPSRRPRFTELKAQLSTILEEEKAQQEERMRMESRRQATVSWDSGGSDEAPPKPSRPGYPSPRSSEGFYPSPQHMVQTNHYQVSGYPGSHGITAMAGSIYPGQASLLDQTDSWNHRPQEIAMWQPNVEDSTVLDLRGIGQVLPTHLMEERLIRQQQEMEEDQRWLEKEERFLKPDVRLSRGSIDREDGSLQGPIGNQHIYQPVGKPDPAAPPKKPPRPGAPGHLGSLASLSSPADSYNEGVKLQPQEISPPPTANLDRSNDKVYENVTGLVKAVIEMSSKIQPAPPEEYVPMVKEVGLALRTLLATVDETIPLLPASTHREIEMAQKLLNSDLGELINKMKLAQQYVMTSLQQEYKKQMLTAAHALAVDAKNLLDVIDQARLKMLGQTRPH
Chain of Fibroblast growth factor 2 (Homo sapiens) (P09038 whole entry, looked up): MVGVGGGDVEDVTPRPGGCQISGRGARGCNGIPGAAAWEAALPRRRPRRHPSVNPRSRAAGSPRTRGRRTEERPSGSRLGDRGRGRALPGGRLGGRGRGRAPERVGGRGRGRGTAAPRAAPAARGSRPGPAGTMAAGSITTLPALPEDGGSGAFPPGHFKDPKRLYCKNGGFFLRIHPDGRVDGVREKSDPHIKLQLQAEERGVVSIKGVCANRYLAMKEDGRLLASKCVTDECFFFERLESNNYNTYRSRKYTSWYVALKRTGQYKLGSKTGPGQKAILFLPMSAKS

Consider `CC#CC(=O)Oc1ccc(Br)cc1C=CC(=O)OCC`, for which the composite z-score was -0.107 in the assay with Albumin (Bos taurus); 0.144 in assay [2]; -0.0529 in assay [3]; 0.18 in [4]; 0.942 in assay [5]; 0.158 in [6]. The composite z-score in the assay with Sam68 (KHDRBS1) was 0.582; in assay [7], 0.103; in assay [8] it was 0.269; in assay [9], -0.179; in assay [10], 1.06; in assay [11], 0.167. Besides, the composite z-score is -0.382 in assay [12]; 0.233 in [13]; -0.0698 in assay [14]; 0.0606 in the assay with Lefty1; 0.665 in [16]. In assay [1], the composite Z-score is 1.39 (inactive). Moreover, the values for the z-score in assay [15] and in [17] were -0.817 and -0.39 (inactive), respectively.

Turning to `CCCC1(C(=O)OC)C=C2C(=C(c3ccccc3)C(=O)C2C)CN1` (stereo not given), the composite z-score in the assay with Albumin (Bos taurus) was -0.0235; in assay [2], 0.0365; in [3], 0.015; in assay [4], 0.756; in assay [5], 1.51; in assay [6], 0.959. Moreover, the composite z-score with Sam68 (KHDRBS1) is 0.0707; in assay [7], 0.108; in assay [8], -1.13; in [9], 0.295; in assay [10], 0.412; in [11], 0.198. For the same compound, the composite z-score is 0.453 in [12]; 0.13 in assay [13]; -0.299 in assay [14]; 0.0496 in the assay on Lefty1; 0.858 in [16]. In addition, the composite Z-score in [1] is 0.589 (inactive). For the same compound, the z-score in assay [15] is 1.63; in [17], 1.11 (inactive).

`COc1cc2c(cc1O)C=[N+](Cc1cc3c(cc1Br)OCO3)CC2`: the composite z-score was -0.71 in the assay with Albumin (Bos taurus); -0.185 in [2]; -0.126 in assay [3]; 0.844 in assay [4]; 0.0478 in [5]; 0.27 in assay [6]. The composite z-score in the assay with Sam68 (KHDRBS1) was -0.54; in assay [7], -0.139; in assay [8], -1.27; in assay [9], -0.954; in assay [10], -1.07; in [11] it was -0.626. Further, the composite z-score in [12] is -2.07; in assay [13], -0.174; in assay [14] it was -0.659; with Lefty1, -0.553; in assay [16], 0.248. Also, the composite Z-score in [1] was -0.402 (inactive). Further, the z-score was -0.784 in assay [15] and 0.807 (inactive) in assay [17].

Consider `O=C1C2C=CC(C(O)c3ccc4c(c3)OCO4)N(Nc3ccc([N+](=O)[O-])cc3)C2C(=O)N1c1ccccc1` (stereo not given), for which the composite z-score in the assay with Albumin (Bos taurus) was 0.854; in [2], 0.0225; in [3] it was -0.104; in [4], 0.699; in assay [5] it was 1.15; in [6], 0.345. Besides, the composite z-score with Sam68 (KHDRBS1) is 0.597; in assay [7] it was -0.0385; in [8] it was 0.813; in [9] it was 1.29; in assay [10], 0.978; in [11], -0.0123. Also, the composite z-score in [12] is 0.293; in [13], 0.225; in [14] it was -0.0036; in the assay with Lefty1, 0.313; in assay [16] it was 0.0897. The composite Z-score in assay [1] is -0.0054 (inactive). Also, the z-score was -0.35 in assay [15] and 0.382 (inactive) in assay [17].

For `COC(=O)C[C@H]1O[C@@H](CCc2ccccc2)[C@@H](C)[C@@H]1[Si](C)(C)c1ccc(OC)cc1`, the composite z-score with Albumin (Bos taurus) is -0.932; in [2] it was -0.268; in assay [3], -0.154; in assay [4], -0.394; in assay [5], -0.308; in assay [6], 0.314. Moreover, the composite z-score with Sam68 (KHDRBS1) was -1.1; in assay [7], 0.323; in assay [8] it was -0.615; in assay [9] it was -0.608; in [10], -1.35; in assay [11], 0.217. For the same compound, the composite z-score was -0.755 in [12]; 0.0222 in assay [13]; -0.187 in assay [14]; -0.105 in the assay with Lefty1; -0.359 in [16]. In addition, the composite Z-score in [1] is 0.611 (inactive). For the same compound, the z-score in assay [15] was 1.57; in assay [17], 0.301 (inactive).
